This passage reports Potency results from PubChem BioAssay (NCATS).

The nature of assay [1]: qHTS for Inhibitors of the Functional Ribonucleoprotein Complex (vRNP) of Lassa (LASV) Arenavirus: Viability assay - alamar blue signal for LASV Primary Screen (AID 1347083; calls by dose curve; tested in HEK293 reporter line; also: nearly all actives have a fitted effect of over 80% in size). A general note: Quantitative high-throughput screening tests each substance at several concentrations.
The nature of assay [2]: qHTS for Inhibitors of the Functional Ribonucleoprotein Complex (vRNP) of Lymphocytic Choriomeningitis Arenaviruses (LCMV): Viability assay - alamar blue signal for LCMV Primary Screen (AID 1347085; calls by dose curve; tested in HEK293 reporter line; also: nearly all actives have a fitted effect of over 80% in size).
Assay [3] has as its target Nucleoprotein (Lymphocytic choriomeningitis virus (strain Armstrong)) (UniProt P09992). The assay is described as follows: qHTS for Inhibitors of the Functional Ribonucleoprotein Complex (vRNP) of Lymphocytic Choriomeningitis Arenaviruses (LCMV): LCMV Primary Screen - GLuc reporter signal (AID 1347086). Also: nearly all actives have a fitted effect of over 70% in size.

Where “and” joins values, the source holds several entries; their conditions need not be identical. Equal entries are not always repeated. Results filed as inconclusive are left out. Calls of active or inactive are those of the source. Unless noted, calls follow the shape of the full dose curve.
Potency is read from the fitted curve at half-maximal effect.

Nucleoprotein (Lymphocytic choriomeningitis virus (strain Armstrong)), sequence (P09992 whole entry, looked up): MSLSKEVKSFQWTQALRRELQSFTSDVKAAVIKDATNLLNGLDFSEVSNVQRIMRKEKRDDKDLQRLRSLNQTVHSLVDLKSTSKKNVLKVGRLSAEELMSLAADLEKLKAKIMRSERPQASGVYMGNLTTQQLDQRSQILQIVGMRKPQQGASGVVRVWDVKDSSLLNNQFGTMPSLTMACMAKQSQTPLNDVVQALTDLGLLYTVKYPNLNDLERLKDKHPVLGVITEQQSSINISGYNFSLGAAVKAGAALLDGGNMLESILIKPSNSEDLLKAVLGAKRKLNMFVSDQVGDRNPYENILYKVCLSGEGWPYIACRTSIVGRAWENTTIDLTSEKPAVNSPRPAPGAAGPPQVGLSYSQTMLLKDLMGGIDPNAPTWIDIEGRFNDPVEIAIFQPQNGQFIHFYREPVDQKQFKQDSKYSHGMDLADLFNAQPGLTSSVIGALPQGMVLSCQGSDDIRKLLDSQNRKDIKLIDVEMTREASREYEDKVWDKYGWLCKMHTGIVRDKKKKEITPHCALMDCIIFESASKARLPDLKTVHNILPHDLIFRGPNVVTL

With `COC(c1ccccc1)(c1ccccc1)[C@H](Oc1nc(C)cc(C)n1)C(=O)O`, the Potency result in assay [1], in assay [2] and in assay [3] was “inactive” throughout.
With `CC(=O)Nc1nnc(S(N)(=O)=O)s1`, the Potency entry in assay [1], in assay [2] and in assay [3] was “inactive” in each case.
In the case of `CN(C)/N=N/c1nc[nH]c1C(N)=O`, the Potency result in assay [1], in assay [2] and in assay [3] was “inactive” throughout.
On to `O=C(O)c1ccc(-n2nc(-c3ccccc3O)nc2-c2ccccc2O)cc1`, for which the Potency result in assay [1], in assay [2] and in assay [3] was “inactive” throughout.
Take `Cn1cc[nH]c1=S`: the Potency entry in assay [1], in assay [2] and in assay [3] was “inactive” each time.
For `COc1ccc(-c2cc(=S)ss2)cc1`, the Potency entry in assay [1], in assay [2] and in assay [3] was “inactive” in each case.
Regarding `CO/N=C(\C(=O)N[C@@H]1C(=O)N2C(C(=O)O)=C(CSc3nc(=O)c(O)nn3C)CS[C@H]12)c1csc(N)n1`, the Potency result in assay [1], in assay [2] and in assay [3] was “inactive” in each case.
As to `O=C(CCCCCCC(=O)Nc1ccccc1)NO`, the Potency in assay [1] was 8.91 µM (active) and 7.69 µM (active); in assay [2], 7690 nM (active). Also, the Potency result in assay [3] is “inactive”.
For the compound `CN(C)CCOC(c1ccc(Cl)cc1)c1ccccn1` (centres undefined), the Potency entry in assay [1], in assay [2] and in assay [3] was “inactive” throughout.
Consider `C[C@@H]1C[C@H]2[C@@H]3CCC4=CC(=O)C=C[C@]4(C)[C@@]3(F)[C@@H](O)C[C@]2(C)[C@@]1(O)C(=O)CO`, for which the Potency result in assay [1], in assay [2] and in assay [3] was “inactive” throughout.
On to `OCCN(CCO)c1nc(N2CCCCC2)c2nc(N(CCO)CCO)nc(N3CCCCC3)c2n1`, for which the Potency entry in assay [1], in assay [2] and in assay [3] was “inactive” each time.
For `COc1cc2c(N3CCN(C(=O)Nc4ccc(OC(C)C)cc4)CC3)ncnc2cc1OCCCN1CCCCC1`, the Potency entry in assay [1], in assay [2] and in assay [3] was “inactive” throughout.
As to `Cc1cn([C@H]2C=C[C@@H](CO)O2)c(=O)[nH]c1=O`, the Potency result in assay [1], in assay [2] and in assay [3] was “inactive” in each case.
With `CCCCC1=NC2(CCCC2)C(=O)N1Cc1ccc(-c2ccccc2-c2nn[nH]n2)cc1`, the Potency entry in assay [1], in assay [2] and in assay [3] was “inactive” throughout.
As for `COc1ccc(Cl)cc1C(=O)NCCc1ccc(S(=O)(=O)NC(=O)NC2CCCCC2)cc1`, the Potency entry in assay [1], in assay [2] and in assay [3] was “inactive” each time.
In the case of `CC[C@@]1(O)C(=O)OCc2c1cc1n(c2=O)Cc2cc3c(CN(C)C)c(O)ccc3nc2-1`, the Potency is 2.82 µM (active) and 1.09 µM (active) in assay [1]; 1720 nM (active) in assay [2]; 2.82 µM (active) and 3.06 µM (active) in assay [3].
Turning to `CCOC(=O)c1ncn2c1CN(C)C(=O)c1cc(F)ccc1-2`, the Potency result in assay [1], in assay [2] and in assay [3] was “inactive” each time.
As to `CC(C(=O)O)c1cccc(C(=O)c2ccccc2)c1` (centres undefined), the Potency entry in assay [1], in assay [2] and in assay [3] was “inactive” throughout.
Turning to `Cc1nc2n(c(=O)c1CCN1CCC(c3noc4cc(F)ccc34)CC1)CCCC2`, the Potency entry in assay [1], in assay [2] and in assay [3] was “inactive” throughout.
Take `CCC1(c2ccccc2)C(=O)NCNC1=O`: the Potency entry in assay [1], in assay [2] and in assay [3] was “inactive” each time.
Take `CC(C)C[C@H](NC(=O)[C@H](CCc1ccccc1)NC(=O)CN1CCOCC1)C(=O)N[C@@H](Cc1ccccc1)C(=O)N[C@@H](CC(C)C)C(=O)[C@@]1(C)CO1`: the results for the Potency in assay [1], in assay [2] and in assay [3] were 432 nM (active), 544 nM (active) and 385 nM (active), respectively.
For `O=C1CCc2ccc(OCCCCN3CCN(c4cccc(Cl)c4Cl)CC3)cc2N1`, in that order: “inactive”, “inactive” and “inactive”.
For `CCC[C@H](N[C@@H](C)C(=O)N1[C@H](C(=O)O)C[C@@H]2CCCC[C@@H]21)C(=O)OCC`, in that order: “inactive”, “inactive” and “inactive”.
As to `Cc1cccc(Nc2ccccc2C(=O)O)c1C`, the Potency entry in assay [1], in assay [2] and in assay [3] was “inactive” throughout.
For `CC[N+](C)(C)c1cccc(O)c1`, the Potency entry in assay [1], in assay [2] and in assay [3] was “inactive” throughout.
As to `Clc1ccc(C(c2ccccc2Cl)C(Cl)Cl)cc1` (centres undefined), the Potency result in assay [1], in assay [2] and in assay [3] was “inactive” throughout.
On to `CCOC(=O)N1CCC(=C2c3ccc(Cl)cc3CCc3cccnc32)CC1`, for which the Potency result in assay [1], in assay [2] and in assay [3] was “inactive” in each case.
With `OC(CCN1CCCC1)(c1ccccc1)C1CCCCC1` (centres undefined), the Potency entry in assay [1], in assay [2] and in assay [3] was “inactive” throughout.
For `CC(=O)O[C@]1(C(C)=O)CC[C@H]2[C@@H]3C=C(C)C4=CC(=O)CC[C@]4(C)[C@H]3CC[C@@]21C`, the Potency entry in assay [1], in assay [2] and in assay [3] was “inactive” in each case.
As for `COc1ccccc1OCC(O)CN1CCN(CC(=O)Nc2c(C)cccc2C)CC1` (centres undefined), the Potency entry in assay [1], in assay [2] and in assay [3] was “inactive” in each case.
Take `Cc1oncc1C(=O)Nc1ccc(C(F)(F)F)cc1`: the Potency entry in assay [1], in assay [2] and in assay [3] was “inactive” in each case.
In the case of `CCCCS(=O)(=O)N[C@@H](Cc1ccc(OCCCCC2CCNCC2)cc1)C(=O)O`, the Potency entry in assay [1], in assay [2] and in assay [3] was “inactive” in each case.
With `NC[C@H](O)c1ccc(O)c(O)c1`, the Potency result in assay [1], in assay [2] and in assay [3] was “inactive” throughout.
